Test results as given in ChEMBL document CHEMBL1157539, “Thousands of chemical starting points for antimalarial lead identification” (Nature, 2010).

Assays:
Format in all cases: functional
Plasmodium falciparum [1] = assay: GSK_TCMDC: Inhibition of Plasmodium falciparum 3D7 in whole red blood cells, using parasite LDH activity as an index of growth. Test compounds present at 2uM
Plasmodium falciparum [2] = assay: GSK_TCMDC: Inhibition of Plasmodium falciparum Dd2 in whole red blood cells, using parasite LDH activity as an index of growth. Test compounds present at 2uM
HepG2 = assay: GSK_TCMDC: Percent inhibition of human HepG2 cell line. Test compounds present at 10uM.

| Compound | Inhibition (Plasmodium falciparum [1]) | Inhibition (Plasmodium falciparum [2]) | Inhibition (HepG2) |
| --- | --- | --- | --- |
| COc1ccc2nccc([C@@H](O)CN3CCC(NC(=O)c4ccc(OC)c(N)c4)CC3)c2c1.CS(=O)(=O)O | 93% | 0% | 9% |
| CCCCCc1ccc(N2C(N)=NC(N)=NC2(C)C)cc1.Cl | 95% | 1% | 59% |
| O=C(Nc1cc(C(F)(F)F)cc(C(F)(F)F)c1)NC(CCCN1CCC2(CC1)OCc1ccccc12)c1ccc(Cl)c(Cl)c1 (centres undefined) | 94% | 87% | 26% |
| CC(CN(C)C)C(=O)Nc1cccc(-c2ccc(-c3nc4cc(F)ccc4[nH]3)s2)c1 (centres undefined) | 100% | 99% | 3% |
| CCCCCCCCNc1c2ccc(Cl)cc2nc2ccc(OC)cc12.Cl | 89% | 96% | 11% |
| O=C(C=Cc1ccc(Cl)c(Cl)c1)NCCCCCN1CCC(CCNC(=O)/C=C/c2ccccc2)CC1 | 97% | 1% | 25% |
| O=C(Nc1ccc(C(F)(F)F)cc1)c1cc(Cl)cc2nc(C(F)(F)F)[nH]c12 | 100% |  | 86% |
| O=C(O)C(F)(F)F.Oc1ccc(CNCC2CCN(CC3CCCCC3)CC2)cc1 | 82% |  | 9% |
| CC(C)(C)c1cc(Cl)cc(C(=O)Nc2cc([N+](=O)[O-])ccc2Cl)c1O | 91% |  | 79% |
| NC(=O)c1sc(-n2cnc3ccc(C(=O)NCCN4CCOCC4)cc32)cc1OCc1ccccc1C(F)(F)F.O=CO | 81% |  | 0% |
| CO/N=C(\C)c1ccc2c(c1)CCN(CCC1CCC(NC(=O)c3cccc(-c4noc(C)n4)c3)CC1)CC2.Cl (centres undefined) | 90% |  | 42% |
| COc1cc2c(cc1C(F)(F)F)N(C(=O)Nc1ccc(Br)cn1)CC2 | 97% |  | 16% |
| O=[N+]([O-])c1ccc(-n2nc(-c3cccnc3)n(Cc3ccco3)c2=S)c(Cl)c1 | 95% |  | 13% |
| COc1cc(Cc2cnc(N)nc2N)ccc1OCc1csc(-c2ccc(Cl)cc2)n1 | 93% |  | 39% |
| O=C(Nc1cccc(-c2nn3ccccc3c2-c2ccnc(Nc3cccc(F)c3)n2)c1)C1CCCCC1 | 85% |  | 44% |
| Cc1cc(OCCCN2CCC(NC(=O)c3ccc(Br)cc3)C2)c2ccccc2n1 (centres undefined) | 85% |  | 13% |
| C[C@H]1CN(Cc2ccc(-c3cccc(CNC(=O)c4cccc(C(=O)c5ccc(Cl)c(Cl)c5)c4)c3)s2)CCN1.O=C(O)C(F)(F)F | 99% |  | 3% |
| O=C(Nc1cccc(Cl)c1)c1cc2ccccc2cc1O | 97% |  | 4% |
| c1ccc2sc(-c3csc(Nc4ccncc4)n3)nc2c1 | 86% |  | 0% |
| CC(Sc1nnc(-c2ccccc2Br)[nH]1)C(=O)Nc1ccc(F)cc1 (centres undefined) | 90% |  | 0% |

| Compound | Inhibition (Plasmodium falciparum [1]) | Inhibition (Plasmodium falciparum [2]) | Inhibition (HepG2) |
| --- | --- | --- | --- |
| CC1CN(c2ccc3[nH]cc(Sc4ccc(-c5cccs5)cc4)c3c2)CC(C)N1.Cl (centres undefined) | 89% |  | 29% |
| Cc1nc(Cl)c2c(-c3ccccc3)csc2n1 | 84% |  | 0% |
| Cc1nn(-c2ccccc2)nc1C(=O)N(Cc1ccc(-c2ccc(CNCCc3ccc(S(C)(=O)=O)cc3)cn2)cc1)C1CC1.O=C(O)C(F)(F)F | 84% |  | 9% |
| COc1ccc(C2CC(c3cccs3)=NN2C(=O)COc2cccc(C(C)=O)c2)cc1OC (centres undefined) | 99% |  | 10% |
| CNC(=O)c1ccc(/C=C/C(=O)N2CCc3ccc(-c4ccccc4)cc3C2c2cccc(C(F)(F)F)c2)cc1 (centres undefined) | 91% |  | 9% |
| CC(=O)Nc1ccc(CN2CCc3ccc(NS(=O)(=O)c4ccc(-c5cccc(C(F)(F)F)c5)cc4)cc3CC2)s1 | 82% |  | 23% |
| COc1ccc(CCN2CC[C@H](CNc3nc(-c4ccccc4)nc4ccccc34)C2)cc1S(N)(=O)=O.O=C(O)C(F)(F)F | 85% |  | 54% |
| O=C(NNC(=O)c1ccc(CN2CCC(c3nc4ccccc4[nH]3)CC2)cc1)Nc1ccc(Oc2ccccc2)cc1.O=C(O)C(F)(F)F | 86% |  | 0% |
| CCn1c(-c2nonc2N)nc2c(-c3cccc(NC(=O)NCc4ccccc4)c3)ncc(OCCCN)c21.O=C(O)C(F)(F)F | 99% |  | 5% |
| CC1(C)C(=O)N=C2C1=C(O)C(=O)c1ccccc12 | 93% |  | 0% |
| N#Cc1cc(N(CCCOc2cccc(OC(F)(F)F)c2)Cc2ccccc2C(F)(F)F)ccc1C(F)(F)F | 94% |  | 2% |
| O=C(Nc1ccc(OC2CCN(CC3CC3)CC2)c(Cl)c1)c1ccc2ncccc2c1.O=C(O)C(F)(F)F | 84% |  | 19% |
| COc1cc(OC)cc(C(=O)Nc2nc(-c3ccc(NC(=O)c4ccccc4)cc3)cs2)c1 | 88% |  | 16% |
| S=C(Nc1ccc(Cl)cc1)Nc1ccc(Nc2ccccc2)cc1 | 84% |  | 14% |
| COc1cccc(-c2nc(Nc3ccncc3)c3ncn(C)c3n2)c1.O=C(O)C(F)(F)F | 94% |  | 14% |
| CCc1cc(-c2n[nH]c(C(F)(F)F)c2-c2ccccc2)c(O)cc1OC | 84% |  | 9% |
| CCCN1CCN(CCNc2c3ccccc3nc3ccccc23)CC1 | 88% |  | 13% |
| COc1ccc(NC(=O)c2ccc(-c3cccc(OCc4ccccc4)c3)cc2)cc1N1CCN(C)CC1 | 85% |  | 29% |
| COc1ccc(CN2CCN(CC(=O)Nc3cc(Cl)ccc3-n3cncn3)CC2)cc1F | 93% |  | 0% |
| COc1cc(CCNCC(O)c2ccc([N+](=O)[O-])c(OCc3ccccc3)c2)cc(OC)c1OC.Cl (centres undefined) | 98% |  | 11% |

| Compound | Inhibition (Plasmodium falciparum [1]) | Inhibition (Plasmodium falciparum [2]) | Inhibition (HepG2) |
| --- | --- | --- | --- |
| O=C(CN1C(=O)CC1S(=O)(=O)Cc1ccco1)NCCCCCCc1ccc(F)cc1 (centres undefined) | 95% |  | 0% |
| C=CCOc1cc(Cc2cnc(N)nc2N)cc(OC)c1OC.Cl | 81% |  | 0% |
| Brc1ccsc1-c1nc(NC2CCN(Cc3ccccc3)CC2)no1 | 80% |  | 0% |
| COc1cccc(-c2cc3c(NCc4ccncc4)nccc3s2)c1 | 87% |  | 0% |
| O=C(c1ccccc1)N1CCC[C@](CCCN2CCN(c3ccccc3O)CC2)(c2ccc(Cl)c(Cl)c2)C1 | 80% |  | 16% |
| CCCCNC(=O)C1CCCN(C(=O)c2ccc(O)c(-c3ccc(Cl)c(Cl)c3)c2)C1 (centres undefined) | 83% |  | 3% |
| Nc1nc(O)c2cc(CNc3ccc(C(=O)N[C@@H](CCC(=O)O)C(=O)O)cc3)ccc2n1 | 96% |  | 2% |
| CC(C)CN1C(=O)C(c2ccc(F)c(F)c2)=C(O)C1c1ccccc1 (centres undefined) | 94% |  | 0% |
| CCN(CC)CCCC(C)Nc1ccnc2cc(Cl)ccc12.O=P(O)(O)O.O=P(O)(O)O (centres undefined) [CHLOROQUINE PHOSPHATE] |  | 96% | 12% |
| Nc1[nH]c2ccccc2c(=O)c1-c1nc2ccccc2s1 | 97% |  | 16% |
| CCN1CCN(c2cc(C)c3cc(NC(=O)c4ccc(C(C)(C)C)cc4)ccc3n2)CC1 | 85% |  | 34% |
| Cl.Oc1cccc(Nc2ccnc3cc(-c4nccs4)ccc23)c1 | 98% |  | 0% |
| COc1ccc(NS(=O)(=O)c2ccc(Oc3nc(C)nc4sc5c(c34)CCCC5)cc2)cc1 | 96% |  | 5% |
| CCN(CC)CCCN(C(=O)Nc1cc(F)cc(F)c1)c1nc(-c2ccc(F)cc2)cs1 | 82% |  | 27% |
| Cc1ccc(Nc2c3ccccc3nc3ccc(C)cc23)cc1 | 88% |  | 26% |
| N=C1SC(=Cc2cn[nH]c2-c2ccc(F)cc2)C(=O)N1c1nccs1 | 91% |  | 28% |
| O=c1ccc2ccc(O)c(O)c2o1 [DAPHNETIN] | 85% |  | 4% |
| Cl.O=C(NCCCCN1CCC(c2ccc3c(c2OCCCO)CCCC3)CC1)c1ccc(-c2ccc(C(F)(F)F)cc2)c(CO)c1 | 95% |  | 66% |
| CN1CCC(N2CCN(C(=O)c3cccc(-c4cccc(-c5nc6ccccc6[nH]5)c4)c3)CC2)CC1 | 100% |  | 10% |
